Consider 52 compounds from ChEMBL document CHEMBL3988442, “University of Dundee, Small-Polar-MMV Screening Library” (2021).

Screen size: about 48,000 compounds; about 13,000 (27%) showed an effect of 50% or more. Some of the results follow.

In the experiment the test system is Wolbachia pipientis. The experiment in a line: Anti-Wolbachia Cell-Based Screen. Conditions: 5 µM. On the set-up: scale not given: in the data most compounds retested in dose-response had high values. It counts as functional.
With `CSCC[C@H](NC(=O)Cn1ccc2c(Cl)cccc21)C(=O)O`, the “Percent Effect” value is 2.833%.

Turning to `Cc1ccc(CNC2(Cc3cc(CO)on3)COC2)o1`, the “Percent Effect” value is given as -19.01%.

Regarding `CCS(=O)(=O)N1CCc2c(cccc2NCc2ncc[nH]2)C1`, the “Percent Effect” value is given as -10.34%.

With `CNc1nc(C2CCCN2C(C)=O)nc2c1CN(CCO)CC2.O=CO` (configuration not stated), the “Percent Effect” value worked out at 123.3%.

`CCc1noc(C)c1C(=O)NCCCC(CC)(CC)C1OCCO1`: the “Percent Effect” value is -8.501%.

Regarding `Cc1nc(NCc2noc(C3CCCO3)n2)c2sccc2n1` (configuration not stated), the “Percent Effect” value is 146.8%.

With `O=C(O)C(F)(F)F.O=C(O)c1c(-c2cncnc2)ncc2c1CCN(CC1CCOC1)C2` (configuration not stated), the “Percent Effect” value amounted to 114.1%.

With `Cc1cc(NCCO)nc(N2CCCC2)c1C#N`, the “Percent Effect” value is reported as -1.529%.

In the case of `c1cnn(CCC2CCCCN2Cc2cnc(C3CCCCC3)nc2)c1` (configuration not stated), the “Percent Effect” value is -23.18%.

In the case of `CCC(=O)Nc1cc(Br)cn(C)c1=O`, the “Percent Effect” value is on record as 3.06%.

With `N#Cc1nccnc1NC1CCN(c2c(F)cccc2F)C1` (configuration not stated), the “Percent Effect” value stood at 7.205%.

As to `Cc1cccc(CN2C(=O)CC[C@@H]3[C@H]2CCN3Cc2ccc(F)cc2)n1.O=C(O)C(F)(F)F.O=C(O)C(F)(F)F`, the “Percent Effect” value was determined as -9.661%.

`O=C(O)[C@@H]1CN(Cc2c[nH]c(CC3CCCC3)n2)C[C@H]1c1ccncc1`: the “Percent Effect” value amounted to -4.479%.

In the case of `Cc1nnc(C(C)Nc2cccc(COCC(F)(F)C(F)F)c2)o1` (configuration not stated), the “Percent Effect” value is reported as 6.562%.

With `Cc1nc(C)n(Cc2cccc(NC3CCN(C)C3=O)c2)n1` (configuration not stated), the “Percent Effect” value is given as -8.315%.

`OC(CNc1ncnc2c1CCNCC2)C(F)(F)F` (configuration not stated): the “Percent Effect” value is -1.789%.

For the compound `CNc1cc(CNC(=O)c2ccnc(OC)c2)nc(-c2ccncc2)n1`, the “Percent Effect” value was determined as 103.5%.

In the case of `CCOc1cccc(COC(=O)c2ccc(Cl)cn2)n1`, the “Percent Effect” value is recorded as -10.12%.

Regarding `O=C(NC1CCC1)C1CCC2(CN(C(=O)c3ccco3)C2)O1` (configuration not stated), the “Percent Effect” value came to -15.31%.

For `Cc1nc(CN2CCCC3(CCN(c4cnn(C)c4)C3=O)C2)cs1.O=C(O)C(F)(F)F` (configuration not stated), the “Percent Effect” value is 93.19%.

Regarding `CN(C)CCN1CC2(CCN(C(=O)c3cnccn3)CC2)OC1=O`, the “Percent Effect” value is -7.77%.

As for `Cc1ccc(C(=O)Nc2ccccc2N2CCCC2)n1C`, the “Percent Effect” value came to 84.28%.

Turning to `Cc1cc(NC(=O)NCc2ccc(C)s2)no1`, the “Percent Effect” value is 3.366%.

On to `CCn1c(C)nnc1SCCNc1nc(C)ncc1S(C)(=O)=O`, for which the “Percent Effect” value is on record as -10.91%.

As to `COc1cccc(-c2n[nH]c3c2CN(C(=O)c2oc(C)cc2C)CC3)c1`, the “Percent Effect” value was 3.438%.

In the case of `Cc1cc(N(C)C)nc(NC2CCc3nc(C)nn3C2)n1` (configuration not stated), the “Percent Effect” value is reported as 0.6524%.

With `CCn1cc(CN2CCN(Cc3cccc(OC)c3)C(=O)C2)cc1C#N`, the “Percent Effect” value is on record as -7.886%.

On to `COc1ccnc(N2CCC3(CC2)[C@H](O)C[C@@H]3OCCN(C)C)n1`, for which the “Percent Effect” value is on record as -4.525%.

Regarding `CC(=O)N1CC(=O)N(c2ccccc2)CC12CCN(Cc1ccsc1)C2` (configuration not stated), the “Percent Effect” value was -2.634%.

`CCc1cc(N[C@@H]2C[C@H]3CC[C@@H]2C3)n2nccc2n1`: the “Percent Effect” value is reported as 3.761%.

With `Cc1ccc2cc(C3(O)CCN(C)CC3)ccc2n1`, the “Percent Effect” value is on record as -2.467%.

For `CCCn1cc(C(=O)N2CCCC(c3nccn3CCOC)C2)c(C)n1` (configuration not stated), the “Percent Effect” value was 0.1706%.

As to `CCN1Cc2ccccc2CC2(CCN(C(=O)N(C)C)CC2)C1=O`, the “Percent Effect” value is 108.4%.

As for `O=C(c1cocn1)N1C[C@@H]2COC[C@]2(COc2cccnc2)C1`, the “Percent Effect” value is 92.15%.

In the case of `Cc1cnn(CC2CCCN2C(=O)c2csc(C(C)C)n2)c1` (configuration not stated), the “Percent Effect” value amounted to 113.9%.

With `Cc1cc(CN2CCN(C(=O)NCc3nc(C)cs3)CC2)on1`, the “Percent Effect” value is given as -3.882%.

`N#Cc1cc(S(N)(=O)=O)ccc1NC1CCc2cc(Cl)ccc21` (configuration not stated): the “Percent Effect” value is listed as -7.649%.

Turning to `O=C(NCc1nc(C2CCCCC2)no1)C1CC(=O)N(C2CC2)C1` (configuration not stated), the “Percent Effect” value stood at -21.27%.

As for `CC/C=C(/C)C(=O)NCc1ccc(OC)nc1`, the “Percent Effect” value is -1.205%.

As for `Cc1n[nH]c(C2CN(C(=O)c3ccnc(C4CC4)n3)CCO2)n1` (configuration not stated), the “Percent Effect” value is recorded as -13.72%.

Take `COCCN1C(=O)C2(CCC(C(=O)Nc3ccc(C)cc3)CC2)N=C1C` (configuration not stated): the “Percent Effect” value was -12.68%.

As to `Cc1ccccc1C(C)NC(=O)Cc1c(C)nc2cc(=O)[nH]n2c1C` (configuration not stated), the “Percent Effect” value is reported as -0.7333%.

As to `CCCC(=O)N1CCC(c2nc(O)c3c(n2)CCN(C2CCCC2)C3)C1` (configuration not stated), the “Percent Effect” value stood at 91.38%.

Consider `CCS(=O)(=O)c1ccc(N2CCC(N)CC2)cc1`, for which the “Percent Effect” value was determined as -6.106%.

With `O=C(O)C(F)(F)F.O=S(=O)(NC[C@]12COC[C@H]1CN(CCc1ccccc1)C2)C1CC1`, the “Percent Effect” value is recorded as -3.746%.

As for `Cc1nc(C)n(CC2CCCN(CCc3ccccc3)C2)n1` (configuration not stated), the “Percent Effect” value is reported as 91.53%.

In the case of `Cc1cc(CN2CCN(S(=O)(=O)c3c(C)c(Cl)cc(C)c3Cl)CC2)on1`, the “Percent Effect” value came to 85.02%.

With `CC(C)[C@H]1COC(=O)N1Cc1nccn1C1CC1`, the “Percent Effect” value is reported as 4.052%.

Consider `CC(c1cccnc1)N(C)C(=O)NCCOc1ccc(C#N)cc1` (configuration not stated), for which the “Percent Effect” value was found to be 102.9%.

For `O=C(O)C(F)(F)F.O=C1COC2(CCN(CC3CC3)CC2)CN1c1ccccc1`, the “Percent Effect” value amounted to -2.17%.

Regarding `CCS(=O)(=O)NCC1CCN(c2cnccn2)CC1`, the “Percent Effect” value came to 106%.

On to `CCNc1nc(C)c(C(=O)N2CCN(c3ncccc3C)CC2)s1`, for which the “Percent Effect” value was -16.27%.
